# Laboratory results reported in PubChem BioAssay (Tox21).
# Active and inactive are the calls of the source. Calls come from the whole dose curve; as a rule, active = well fitted curve in the direction sought with a large enough effect in the repeat runs; inconclusive = weak or mixed curves; inactive = flat fitted curve, though single readings scatter.
# Experiment: qHTS assay to test for compound auto fluorescence at 535 nm (green) in HEK293 cells (AID 720680)
# Details: green autofluorescence 485/535 nm; series mostly up to 91.3 µM
# Excerpt: U.S. Tox21 Program National Center for Advancing Translational Sciences [NCATS] NIH Chemical Genomics Center [NCGC] U.S. Environmental Protection Agency [EPA] National Institutes of Environmental Health Sciences [NIEHS] National Toxicology Program [NTP] U.S. Food and Drug Administration [FDA] Tox21 Assay Overview: Compound auto fluorescence often interferes with screening of the compound library against various biological targets and signaling pathways. Some of these compounds may have fluorophoric properties. Such properties may interfere with the assay outputs resulting in false positives and/or negatives. To decrease such complications and ensure the compound activities are relevant in terms of biological response, the Tox21 10K compound library was screened for auto fluorescence. From the fluorophores used as reporter signals in our screening assays, the auto fluorescence equivalencies of compounds against three fluorophores have been evaluated: Triamterene, Fluorescein and Rose Bengal sodium for blue, green and red fluorescence, respectively. The fluorescence intensities were measured using Excitation/Emission wavelengths at 405/460nm, 485/535nm and 540/590nm for blue, green and red labels, respectively. This assay includes the green fluorescence data.
# Tox21 Assay Protocol Summary: 2,000 HEK293 cells in 5 uL of culture medium containing 10% dialyzed FBS per well were dispensed into black wall/clear bottom 1536-well plates using a Multidrop Combi Dispenser (Thermo Scientific). The assay plates were incubated for 4-5 hr at 37C to allow cell attachment to the well bottom, followed by the transfer of 23 nL compound or DMSO vehicle by a pintool work station (Kalypsys, San Diego, CA). After the assay plates were incubated overnight at 37C and 5% CO2, fluorescence intensities in the assay plates were measured by an Envision (PerkinElmer, Shelton, CT) plate reader using three labels for measuring blue, green and red fluorescence at […] 460, 535 and 590nm respectively.
row,Structure (SMILES),outcome
1,CC[N+](CC)(CC)CC,inactive
2,C1CCC(NC2CCCCC2)CC1,inactive
3,COCC(=O)N(c1c(C)cccc1C)C(C)C(=O)OC (stereo not given),inactive
4,CC(Cl)(Cl)C(=O)O,inactive
5,Cc1cc(Cl)ccc1N,inactive
6,CCC(=O)C(CC(C)N(C)C)(c1ccccc1)c1ccccc1 (stereo not given),inactive
7,CCCCCC[n+]1ccccc1,inactive
8,COc1ccc(N)cc1,inactive
9,O=C(O)C(Cl)Cl,inactive
10,CCCCCCCCCCCCCC[P+](CCCCCC)(CCCCCC)CCCCCC,inactive
11,CC[n+]1ccccc1,inactive
12,Nc1ccccc1,inactive
13,Oc1cccc2cccnc12,inactive
14,O=c1nc(O)n(Cl)c(=O)n1Cl,inactive
15,CCCC[n+]1ccc(C)cc1,inactive
16,CN(C)[C@@H]1C(=O)C(C(N)=O)=C(O)[C@@]2(O)C(=O)C3=C(O)c4c(O)cccc4[C@@](C)(O)[C@H]3[C@H](O)[C@@H]12,inactive
17,COP(=O)(OC)C(O)C(Cl)(Cl)Cl (stereo not given),inactive
18,CCCC[n+]1ccccc1C,inactive
19,CCCCCCCCCCCC(=O)O,inactive
20,CCCCn1cc[n+](C)c1C,inactive

row,Structure (SMILES),outcome
1,O=c1[nH]c(=O)n(Cl)c(=O)n1Cl,inactive
2,O=C(O)CCl,inactive
3,O=S(=O)(O)O,inactive
4,O=C(O)CC(O)(CC(=O)O)C(=O)O,inactive
5,CC(=O)[O][Hg][c]1ccccc1,inactive
6,O=P1(N(CCCl)CCCl)NCCCO1 (stereo not given),inactive
7,CCCCCCCCCCn1cc[n+](C)c1,inactive
8,O=C(O)C(Cl)(Cl)Cl,inactive
9,CCCn1cc[n+](C)c1,inactive
10,CC(=O)O,inactive
11,CCCC[n+]1ccccc1,inactive
12,CCCC[N+]1(C)CCCC1,inactive
13,COP(=O)(OC)OC=C(Cl)Cl,inactive
14,CCC[N+]1(C)CCCCC1,inactive
15,Cc1cc(-c2ccc(N)c(C)c2)ccc1N,inactive
16,Cc1cc(Cl)ccc1OCC(=O)O,inactive
17,Nc1ccc(Cl)cc1,inactive
18,O=C(O)COc1ccc(Cl)cc1Cl,inactive
19,CCC[N+]1(C)CCCC1,inactive
20,O=C(O)c1nc(Cl)ccc1Cl,inactive
